# PubChem BioAssay
# Where “and” joins values, the source holds several entries; their conditions need not be identical. Identical values can stand only once. Inconclusive results are not listed. Calls of active or inactive are those of the source. Unless noted, cut-off not given; nearly all actives show AC50 up to about 26 µM.
# Key:
# [1] = viability loss in pontine glioma line – cell-based, SU-DIPG-XXV, MIPE5.0, CellTiter-Glo, qHTS, dose response (AID 1347065); conditions: CellTiter-Glo ATP luminescence;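 further: cells exposed to compound for 48 hours before ATP readout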
# [2] = SU-DIPG-VI glioma cell viability, MIPE4.0 library, CellTiter-Glo luminescence, qHTS (AID 1347066; cut-off not given, nearly all actives have AC50 up to about 30 µM;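 further: cells exposed to compound for 48 hours before readout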); conditions: CellTiter-Glo ATP luminescence
# [3] = JHH-DIPG-1 glioma cell viability, MIPE5.0 library, CellTiter-Glo luminescence, qHTS (AID 1347067); conditions: JHH-DIPG-1 glioma viability, CellTiter-Glo ATP luminescence;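 further: cells exposed to compound for 48 hours before readout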
# [4] = SU-DIPG-XXV glioma cell viability, MIPE5.0 library, qHTS (AID 1347068; cut-off not given, nearly all actives have IC50 up to about 30 µM;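 on IC50: cells exposed to compound for 48 hours before viability readout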)
# [5] = sensitizers of A549 cells to miR-34 induction, primary screen, imaging, A549 dox-inducible miR-34, nuclei and caspase counts (AID 1347080;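 active means compounds whose cell count with miR-34 switched on is under 0.7 times the count with it off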); conditions: A549 miR-34 inducible, Hoechst nuclei count, 48 h
# [6] = modifiers of HSF1 nuclear foci, imaging, Selleck Cancer Library (AID 1347162; in the data active means plate-normalised HSF1 focus index below about 0.46); conditions: human cells, at 10 µM; SSMD: measured here: HSF1 foci SSMD mean; cell count: measured here: cell number; plate-normalised HSF1 focus index: stronger effect = lower value
# [7] = phospholipid biosynthesis inhibitors in animal cells, primary screen, cell-based, LOPAC library, screen 4 (AID 1347384; call rule not given here); conditions: phospholipid biosynthesis inhibition screen, at 10 µM
# [8] = survival rescue of mitochondrial mutant cells in low glucose, primary screen, MELAS cybrids, Rieske KO mouse fibroblasts, CellTiter-Glo (AID 1508586;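 active means mean z-score across replicates of 1.96 or higher in either the MELAS or the Rieske mutant cell line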;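 further: z relative to plate mean and SD of compound and empty wells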)
# [9] = viability rescue of complex I mutant cybrids, primary screen, cell-based, galactose medium, ATP luminescence (AID 1645843;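 active means z-score of at least 1.8 in each of two replicates, scored against plate mean and spread of sample wells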;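 further: positive z means more ATP and so rescue of galactose-driven cybrid death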); conditions: complex I mutant cybrid cells, 72 h, stronger effect = higher value
# [10] = target: NAD(+) hydrolase SARM1 (Homo sapiens) (UniProt Q6SZW1); test: SARM1 TIR NADase inhibitors, cell lysate, NAD-Glo luminescence (AID 1508614;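 active means compound whose remaining NAD level is above about 45 nM, limit read from the data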); conditions: SAM-TIR HEK293T lysate NADase, at 1 µM, stronger effect = higher value
# Chain of NAD(+) hydrolase SARM1 (Homo sapiens) (Q6SZW1 whole entry, looked up, the tested form may be a part): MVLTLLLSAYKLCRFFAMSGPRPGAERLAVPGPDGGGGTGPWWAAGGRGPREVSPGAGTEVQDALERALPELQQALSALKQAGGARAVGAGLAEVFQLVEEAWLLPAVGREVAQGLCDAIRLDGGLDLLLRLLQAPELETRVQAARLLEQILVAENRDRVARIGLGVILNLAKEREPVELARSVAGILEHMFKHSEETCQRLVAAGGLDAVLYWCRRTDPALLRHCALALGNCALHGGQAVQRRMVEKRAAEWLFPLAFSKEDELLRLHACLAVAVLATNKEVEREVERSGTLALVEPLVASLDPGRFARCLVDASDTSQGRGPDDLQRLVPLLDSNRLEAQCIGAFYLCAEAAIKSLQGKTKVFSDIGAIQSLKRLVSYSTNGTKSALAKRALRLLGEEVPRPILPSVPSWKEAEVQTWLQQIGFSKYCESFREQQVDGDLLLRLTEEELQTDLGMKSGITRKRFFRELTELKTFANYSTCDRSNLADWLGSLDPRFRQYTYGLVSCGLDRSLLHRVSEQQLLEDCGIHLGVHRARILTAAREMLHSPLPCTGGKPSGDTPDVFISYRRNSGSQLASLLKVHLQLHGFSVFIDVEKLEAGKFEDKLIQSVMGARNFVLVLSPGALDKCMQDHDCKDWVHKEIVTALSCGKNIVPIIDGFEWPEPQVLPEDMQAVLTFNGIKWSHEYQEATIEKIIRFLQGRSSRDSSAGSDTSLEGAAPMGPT
# [11] = target: Mitogen-activated protein kinase 7 (Homo sapiens) (UniProt Q13164); test: ERK5 transactivation activators in reporter cells, primary screen, cell-based, HTS (AID 1508626;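 active means luciferase signal above three times the same-plate solvent-only control wells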;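 further: luciferase driven by Gal4-ERK5 fusion binding five Gal4 sites before minimal TATA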); conditions: HeLa Gal4-ERK5 transactivation, 18 h, at 5 µM, stronger effect = higher value
# Chain of Mitogen-activated protein kinase 7 (Homo sapiens) (Q13164 whole entry, looked up, the tested form may be a part): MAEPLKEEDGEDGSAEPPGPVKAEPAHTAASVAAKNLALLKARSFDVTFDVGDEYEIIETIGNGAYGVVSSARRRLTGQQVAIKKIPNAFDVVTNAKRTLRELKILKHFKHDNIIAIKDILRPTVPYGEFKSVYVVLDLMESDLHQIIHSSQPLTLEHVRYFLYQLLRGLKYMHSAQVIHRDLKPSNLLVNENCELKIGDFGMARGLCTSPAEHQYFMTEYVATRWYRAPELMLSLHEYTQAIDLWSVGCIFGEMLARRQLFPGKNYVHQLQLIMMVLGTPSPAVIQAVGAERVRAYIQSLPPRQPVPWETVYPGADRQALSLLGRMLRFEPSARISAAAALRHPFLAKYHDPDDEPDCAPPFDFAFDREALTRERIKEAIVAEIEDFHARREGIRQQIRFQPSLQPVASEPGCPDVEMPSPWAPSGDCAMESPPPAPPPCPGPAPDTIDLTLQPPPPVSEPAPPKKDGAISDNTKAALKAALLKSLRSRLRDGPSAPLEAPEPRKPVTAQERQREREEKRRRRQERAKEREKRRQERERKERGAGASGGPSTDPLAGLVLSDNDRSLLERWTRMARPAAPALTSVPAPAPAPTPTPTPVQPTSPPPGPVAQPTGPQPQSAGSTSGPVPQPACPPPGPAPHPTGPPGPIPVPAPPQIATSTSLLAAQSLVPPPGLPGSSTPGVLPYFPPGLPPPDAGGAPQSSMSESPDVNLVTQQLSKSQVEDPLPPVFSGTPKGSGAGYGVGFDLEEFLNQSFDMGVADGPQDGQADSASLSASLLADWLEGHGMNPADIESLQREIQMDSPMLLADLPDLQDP
# [12] = stronger effect = lower value, cell number ratio, induced over uninduced
# [13] = measured here: relative caspase fold change +Dox/-Dox
# [14] = measured here: total cells with miR-34 induction, stronger effect = lower value
# [15] = measured here: total cells without miR-34 induction
# [16] = MELAS cybrid survival, CellTiter-Glo 48 h, stronger effect = higher value
# [17] = Rieske KO mouse fibroblast survival, CellTiter-Glo 72 h
compound,measurement,setting,value
CC(=O)[C@]1(O)Cc2c(O)c3c(c(O)c2[C@@H](O[C@H]2C[C@H](N)[C@H](O)[C@H](C)O2)C1)C(=O)c1ccccc1C3=O,AC50,[1],5.25 µM (active)
same,AC50,[2],13.2 µM (active)
same,AC50,[3],4.68 µM (active)
same,IC50,[4],23.5 µM (active)
same,fold change,[5]; [12],1.18 (inactive) and 1.09 (inactive)
same,fold change,[5]; [13],0.974 and 1.09
same,cell count,[5]; [14],743 and 2700
same,cell count,[5]; [15],630 and 2460
same,SSMD,[6],-18.6
same,cell count,[6],5180
same,plate-normalised HSF1 focus index,[6],0.0445 (active)
same,outcome,[7],inactive
same,z-score,[8]; [16],2.62 (active)
same,z-score,[8]; [17],-0.996
same,z-score,[9],-1.04 (inactive) and -2.14 (inactive)
CN(C)CC/C=C1/c2ccccc2COc2ccc(CC(=O)O)cc21,outcome,[1],inactive
same,outcome,[2],inactive
same,outcome,[3],inactive
same,outcome,[4],inactive
same,fold change,[5]; [12],0.88 (inactive)
same,fold change,[5]; [13],0.692
same,cell count,[5]; [14],9640
same,cell count,[5]; [15],10900
same,z-score,[8]; [16],0.699 (inactive) and 0.823 (inactive)
same,z-score,[8]; [17],-0.41 and 0.615
same,z-score,[9],0.505 (inactive)
COCCCOc1cc(C[C@@H](C[C@H](N)[C@@H](O)C[C@H](C(=O)NCC(C)(C)C(N)=O)C(C)C)C(C)C)ccc1OC,outcome,[1],inactive
same,outcome,[2],inactive
same,outcome,[3],inactive
same,outcome,[4],inactive
same,fold change,[5]; [12],0.948 (inactive)
same,fold change,[5]; [13],0.866
same,cell count,[5]; [14],8860
same,cell count,[5]; [15],9350
same,remaining NAD,[10],10 nM (inactive)
same,luciferase signal,[11],68 AU (inactive)
O=C(Nc1ccc([N+](=O)[O-])cc1Cl)c1cc(Cl)ccc1O,AC50,[1],1.18 µM (active)
same,AC50,[2],0.59 µM (active)
same,AC50,[3],0.833 µM (active)
same,IC50,[4],1.32 µM (active)
same,fold change,[5]; [12],0.851 (inactive) and 1.03 (inactive) and 1.1 (inactive)
same,fold change,[5]; [13],0.641 and 1.64 and 2.16
same,cell count,[5]; [14],1500 and 2060 and 8890
same,cell count,[5]; [15],1770 and 2000 and 8060
same,outcome,[7],active
same,z-score,[8]; [16],-1.03 (inactive)
same,z-score,[8]; [17],-0.036
same,remaining NAD,[10],10 nM (inactive)
same,luciferase signal,[11],24 AU (inactive)
same,z-score,[9],-1.18 (inactive)
